Compounds with a hit are over-represented: about 7.9% of the library has one in this group of screens.
FMDV antiviral – foot and mouth disease virus antiviral activity; FMDV antiviral cell-based qHTS; AID 1159524; 410,000 tested, 1.2% active; Potency, µM (top dose mostly 57.9 µM), hits mostly inhibitors; calls by dose curve; tested in HEK293T cells; note: read-out not given here; nearly all actives have a fitted effect of over 45% in size
HCMV inh – human cytomegalovirus inhibition. AID 1259415. HFF cells, HCMV-luciferase reporter, 72 h; hits give low values. activity change, negative = inhibition, % at 57.5 µM. 410,000 tested, 4.5% active; in the data active = activity change below about -60%; inconclusive = no clear call, values can overlap the other calls; inactive = above about -39%
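Two-dose cell screen: HFF monolayers treated with compounds and infected with luciferase-expressing HCMV at 1 PFU/cell, 72 h at 37C, then lysed for luciferase measurement.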
HCV inh – blocks hepatitis C virus; Huh7.5.1 HCVcc-Cre infection, luciferase reporter, 44 h; Potency, µM (highest dose often 41.8 µM), most hits filed as inhibitors; 340,000 tested, 3.4% active; active = well fitted inhibition curve with a large enough effect; inconclusive = small, poorly fitted or top-dose-only effect, or another doubt; inactive = no such curve, though single readings can be large or run the other way
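Reporter virus HCVcc-Cre (~0.5 moi) infects cells exposed to compound; seeding density 1,000 cells/well with 4 h settling beforehand. Luminescence, 15 sec read, taken 44 h post-infection following a 15 min RT substrate incubation.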
Marburg entry inh – inhibitors of Marburg virus binding or cell entry; Marburg virus pseudotyped entry inhibition, cell reporter; AID 540276; 300,000 tested, 1.8% active; Potency, µM (top dose mostly 37.8 µM), actives largely listed as inhibitors; calls by dose curve; tested in HEK293 cells
Lassa entry inh – blocks Lassa virus binding to or entry into cells. Lassa virus pseudotype entry inhibition, cell reporter. Potency, µM (titrated, usually from 37.9 µM), hits mostly inhibitors. 300,000 tested, 1.2% active. AID 540256; calls by dose curve; tested in HEK293 cells; note: nearly all actives have a fitted effect of over 50% in size
Of the large screens only hits and unclear results are named; the others gave an inactive call; ! = a repeat was not active.

COc1ccc(CN2C(=O)C(n3c(C)ccc3C)c3cc(OC)ccc32)cc1 (stereo not drawn)	none (no result: FMDV antiviral, HCV inh, Marburg entry inh, Lassa entry inh)
COCCCNCCOCCSc1ccc(Cl)cc1	HCMV inh inconclusive, HCV inh inconclusive, Marburg entry inh inconclusive
CC(C)OC12Oc3ccccc3C=C1N1CCC2CC1 (stereo not drawn)	none
CC(=O)c1ccc(NC(=O)Nc2ccc3c(c2)nc(C)n3C)cc1	Marburg entry inh inconclusive
c1ccc(-c2ccc([C@H](c3ccccc3)n3ccnc3)cc2)cc1	none (no result: FMDV antiviral, HCMV inh, HCV inh, Lassa entry inh)
Cc1ccc(S(=O)(=O)Nc2cc(C(=O)N3CCC4(CC3)OCCO4)ccc2N2CCCCC2)cc1	HCMV inh inconclusive, Marburg entry inh inconclusive, Lassa entry inh inconclusive
O=c1c2ccccc2nc(/C=C/c2ccccc2O)n1-c1ccc(Br)cc1	FMDV antiviral inconclusive, HCMV inh -63, Lassa entry inh inconclusive (no result: HCV inh, Marburg entry inh)
COc1ccc(Cl)cc1S(=O)(=O)N1CCN(Cc2cccc(F)c2)CC1	none (no result: HCV inh, Marburg entry inh)
CCCCCCCCCCCCC(C(=O)O)C(C)C(=O)O (stereo not drawn)	none (no result: HCMV inh, HCV inh, Marburg entry inh, Lassa entry inh)
Cc1cccc2sc(N(Cc3cccnc3)C(=O)Cc3ccccc3)nc12	HCMV inh inconclusive, Lassa entry inh inconclusive (no result: HCV inh, Marburg entry inh)
Cn1c(=O)[nH]c(=O)c2c1nc(N1CCCC1)n2CCCSc1nc2ccccc2o1	FMDV antiviral inconclusive, Marburg entry inh inconclusive, Lassa entry inh inconclusive
CCOc1ccc(CNC(=O)c2cccc(NC(=O)N3CCSc4ncccc43)c2)cc1	HCMV inh inconclusive (no result: HCV inh, Marburg entry inh)
COc1ccc(S(=O)(=O)N(CC(=O)NCc2ccccc2)c2ccc(C)cc2)cc1OC	FMDV antiviral 18µM, HCMV inh -105 (no result: HCV inh, Marburg entry inh)
Cc1ccc(S(=O)(=O)c2ncccc2[N+](=O)[O-])cc1	FMDV antiviral 20µM, HCMV inh -101, HCV inh inconclusive (no result: Marburg entry inh, Lassa entry inh)
Cc1ccccc1C(=O)O/N=C(\N)c1ccc([N+](=O)[O-])cc1	Marburg entry inh inconclusive
Cc1c(C(=O)Nc2ccc(C(=O)O)cc2)nnn1-c1ccccc1	FMDV antiviral 10µM, HCMV inh -74.4, Lassa entry inh inconclusive (no result: HCV inh, Marburg entry inh)
O=[N+]([O-])c1ccc(C[n+]2cccc3c4ccccc4ccc32)cc1	HCMV inh -81 (no result: Marburg entry inh, Lassa entry inh)
C=CCn1c(O)c(N=NC(=S)Nc2ccccc2F)c2cc(S(=O)(=O)N3CCOCC3)ccc21	HCMV inh -70, HCV inh inconclusive, Marburg entry inh inconclusive, Lassa entry inh inconclusive
CCN(c1ccccc1)S(=O)(=O)c1ccc(NC(=O)c2cc(=O)c3ccc(C)c(C)c3o2)cc1	none (no result: HCV inh)
CCOc1ccc(-c2nc(-c3ccccc3)c(-c3ccccc3)[nH]2)cc1OCC	HCMV inh inconclusive, Marburg entry inh inconclusive (no result: HCV inh)
Cc1cccc(C)c1OCC(=O)Nc1cccc(S(=O)(=O)N2CCCC2)c1	HCV inh 8.9µM, Marburg entry inh inconclusive, Lassa entry inh inconclusive
CCOC(=O)c1sc(NC(=O)CCSC)nc1C	Lassa entry inh inconclusive
CN(C)c1ccnc2sc(C(=O)NCc3ccccc3)c(N)c12	HCV inh 12.6µM, Lassa entry inh inconclusive (no result: FMDV antiviral)
COc1ccc(NS(=O)(=O)c2ccc(C(=O)N3CCC(C)CC3)cc2)cc1	HCMV inh -66.2, HCV inh inconclusive, Marburg entry inh inconclusive, Lassa entry inh inconclusive
Cc1ccc2nc(-c3cccc(NC(=O)c4cccc5ccccc45)c3)oc2c1	none (no result: HCV inh)
COc1ccc(C(=O)N2CC(=O)Nc3ccc(C)cc3C2c2ccccc2)c(OC)c1 (stereo not drawn)	none (no result: HCV inh)
O=C1CCCc2ccc3ccccc3c21	none
C[C@H](c1ccccc1)N1C[C@H](COCc2ccccc2)Oc2cc(N3CCC[C@H]3CO)ccc2S1(=O)=O	HCMV inh -64 (no result: HCV inh, Marburg entry inh, Lassa entry inh)
CC1CCN(C(=O)c2ccc(CNS(=O)(=O)c3ccc(C(C)(C)C)cc3)cc2)CC1	HCV inh 22.4µM (no result: Marburg entry inh, Lassa entry inh)
Cc1csc(NC(=O)c2ccc3c(c2)OCO3)n1	Marburg entry inh inconclusive, Lassa entry inh 7.08µM
CCNC(=O)Oc1ccc(-c2csnn2)cc1	FMDV antiviral 32µM
Cc1nn(CC(=O)NCCc2ccccc2Cl)c(=O)c2nn(-c3ccccc3)c(C)c12	HCMV inh inconclusive (no result: HCV inh, Marburg entry inh)
COC(=O)[C@]1(Cc2ccccc2)N[C@H](CN(C)C(=O)Nc2ccc(C(F)(F)F)cc2)[C@@H]2C(=O)N(Cc3ccccc3)C(=O)[C@@H]21	HCV inh 12.6µM (no result: Marburg entry inh, Lassa entry inh)
CCOC(=O)c1sc(NC(=O)CCc2ccccc2)nc1C	HCV inh inconclusive (no result: Marburg entry inh, Lassa entry inh)
Cc1sc2ncnc(Sc3ccccc3C(=O)Nc3ccc(C#N)cc3)c2c1C	HCMV inh inconclusive, HCV inh 25.1µM, Marburg entry inh inconclusive, Lassa entry inh inconclusive
COc1cccc(C(=O)C2CCCN(Cc3cccn3-c3ccccn3)C2)c1 (stereo not drawn)	HCMV inh -63, Marburg entry inh inconclusive, Lassa entry inh inconclusive
COC(=O)[C@@]1(Cc2ccc(OC)cc2)[C@H]2c3cc(C(=O)N(C)C)n(Cc4ccc(OC(F)(F)F)cc4)c3C[C@H]2CN1C(=O)c1ccccc1	HCV inh inconclusive, Marburg entry inh 9.2µM, Lassa entry inh inconclusive (no result: HCMV inh)
CCOc1cc(CNCCc2ccc(S(N)(=O)=O)cc2)ccc1OCc1ccccc1	FMDV antiviral inconclusive, HCMV inh inconclusive, HCV inh 12.6µM, Marburg entry inh 6.51µM, Lassa entry inh inconclusive
CCOc1ccc(NCc2cccn2-c2nnc(N3CCC(C(=O)NCCc4ccc(OC)c(OC)c4)CC3)s2)cc1	FMDV antiviral 22.4µM, HCMV inh -84.8, Marburg entry inh inconclusive (no result: HCV inh, Lassa entry inh)
Cc1ccccc1OCC(=O)Nc1cc(-c2cccc(Br)c2)nn1-c1ccccc1	none (no result: HCV inh, Marburg entry inh)
CCOc1ccc(S(=O)(=O)NC(C)(C)C)cc1-c1nc2c(C(C)(C)C)nn(C)c2c(=O)[nH]1	HCV inh 7.08µM, Marburg entry inh inconclusive, Lassa entry inh 20.6µM (no result: FMDV antiviral)
C/C=C/c1ccc(OCCCNC2CCCC2)c(OC)c1	HCV inh 0.89µM, Marburg entry inh inconclusive, Lassa entry inh inconclusive
Cc1cc(C)cc(N(CCC(=O)Nc2nnc(C3CC3)s2)S(=O)(=O)c2ccc(Cl)cc2)c1	HCMV inh -61, HCV inh inconclusive, Marburg entry inh inconclusive
CC1Sc2ccc(S(=O)(=O)N3CCC(C(=O)NCc4ccc(Cl)cc4)CC3)cc2NC1=O (stereo not drawn)	FMDV antiviral inconclusive, HCV inh inconclusive, Marburg entry inh inconclusive
COc1ccc(OC)c(NC(=O)c2cc(OC(C)=O)cc(C(=O)Nc3cc(OC)ccc3OC)c2)c1	FMDV antiviral 28.2µM, HCMV inh inconclusive, HCV inh inconclusive (no result: Marburg entry inh, Lassa entry inh)
CC1Sc2ccc(S(=O)(=O)N(C)Cc3ccccc3)cc2NC1=O (stereo not drawn)	FMDV antiviral 28.2µM, HCMV inh inconclusive, HCV inh inconclusive, Lassa entry inh inconclusive
COC(=O)c1ccc2c(=O)n(CCCCCC(=O)O)c(=S)[nH]c2c1	FMDV antiviral inconclusive, HCMV inh -63, Lassa entry inh inconclusive
c1cncc(-c2ccc3ncnc(NCc4cccs4)c3c2)c1	none (no result: HCV inh, Marburg entry inh, Lassa entry inh)
